Reference: PubChem BioAssay (NCATS)
Results filed as inconclusive are left out. The source made the active and inactive calls. Calls follow the shape of the dose curve; as a rule, active = well fitted inhibition curve with a large enough effect; inconclusive = small, poorly fitted or top-dose-only effect; inactive = flat fitted curve, though single readings scatter.

Assays:
[1] = system: CRL-7250; assay: Cytotoxic Profiling of Annotated Libraries Using Quantitative High-Throughput Screening (AID 1296008); conditions: Five cell lines viability, CellTiter-Glo ATP luminescence, 48-72 h; max response: stronger effect = lower value; as to max response: % is scaled to controls: 0 for no effect and ±100 for the full control effect
Outline: (§1)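 Cells exposed to compounds for 48 or 72 hr at 37 degrees Celsius. Viability read as ATP-coupled luminescence with CellTiter-Glo after 10 min at room temperature.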

[2] = system: HaCat; assay: as above; conditions: Five cell lines viability, CellTiter-Glo ATP luminescence, 48-72 h; max response: stronger effect = lower value
Outline: as §1

[3] = system: KB-3-1; assay: as above; conditions: Five cell lines viability, CellTiter-Glo ATP luminescence, 48-72 h; max response: stronger effect = lower value
Outline: as §1

[4] = system: NIH3T3; assay: as above; conditions: Five cell lines viability, CellTiter-Glo ATP luminescence, 48-72 h; max response: stronger effect = lower value
Outline: as §1

[5] = system: HACAT; assay: qHTS assay to identify novel small-molecules to repurpose for Merkel cell carcinoma treatment (AID 1296009); conditions: MCC and control cell lines, CellTiter-Glo viability, 72 h; at 44.8 µM (top of the series) unless noted
Outline: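 Cells were treated for 72 hr at 37 degree celsius with compounds in 8- or 11-point dose response. Viability was read by CellTiter-Glo luminescence, normalized to no-cell (cytotoxicity) and DMSO controls.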

Measured: max response
Also: nearly all actives have a fitted effect of over 60% in size.

O=C(Nc1ccccc1C(=O)Nc1ccc(CCO)cc1)c1ccc([N+](=O)[O-])cc1
inactive: [1] -0.113% | [2] | [3] | [4] | [5]

CNC(C)C(=O)NC(C(=O)N1CCCC1C(=O)Nc1snnc1-c1ccccc1)C1CCCCC1 (stereo not given)
inactive: [1] 0.759% | [2] | [3] 3.39% | [4] | [5]

O=C(Nc1ccc(N(Cc2ccsc2)C(=O)Cn2nnc3ccccc32)cc1)C1CC1
inactive: [1] -5.74% | [2] | [3] 6.41% | [4] 4.89% | [5]

Cc1cc(OCCCS(C)(=O)=O)cc(C)c1-c1cccc(COc2ccc(C3=CC(=O)NS3=O)cc2)c1 (stereo not given)
inactive: [1] 3.79% | [2] | [3] 3.57% | [4] -0.311% | [5]

C=C1CC[C@@H](O)[C@]2(C)CC[C@H]3C(=C)C(=O)O[C@@H]3[C@@H]12
inactive: [1] -3.82% | [2] | [3] | [4] -16.6% | [5]

CC1(C)CCCC2(C)C1C(OC(=O)/C=C/C=C/C=O)C=C1COC(=O)C12O (stereo not given)
inactive: [1] -21.2% | [2] | [3] | [4] -7.98% | [5] inactive [at 17.4 µM]

O=C(O)c1cc(N(Cc2ccc(C3CCCCC3)cc2)C(=O)c2ccc(Oc3ccccc3)cc2)ccc1O
inactive: [1] -16.9% | [2] | [3] | [4] -0.211% | [5]

COc1cccc(N2CCN(C3=Nc4c(F)cccc4[C@H](CC(=O)O)N3c3cc(C(F)(F)F)ccc3OC)CC2)c1
inactive: [1] 3.02% | [2] | [3] -13.7% | [4] 3.41% | [5]

COc1ccc(CCO[C@@H]2O[C@H](CO[C@H]3OC[C@](O)(CO)[C@H]3O)[C@@H](OC(=O)/C=C/c3ccc(O)c(O)c3)[C@H](O[C@@H]3O[C@@H](C)[C@H](O)[C@@H](O)[C@H]3O)[C@H]2O)cc1OC
inactive: [1] -14.2% | [2] | [3] 2.16% | [4] -1.58% | [5] inactive [at 17.4 µM]

COc1c(CCC(=O)O)cccc1O[C@@H]1O[C@H](CO)[C@@H](O)[C@H](O)[C@H]1O
inactive: [1] | [2] | [3] 0.734% | [4] 0.319% | [5]

O=C(Nc1cc(C(F)(F)F)ccc1N1CCCCC1)c1ccncc1
inactive: [1] -7.1% | [2] | [3] -6.53% | [4] 1.75% | [5]

O=S(=O)(N[C@H]1CCCC[C@@H]1N1CCOCC1)c1ccc(Cl)cc1
inactive: [1] -16% | [2] | [3] 1.51% | [4] | [5]

CCOc1ccc(CCNC(=O)c2cc3sc(Cl)cc3n2C)cc1OCC
inactive: [1] -5.08% | [2] | [3] -5.99% | [4] | [5]

CC(C)[C@@H](c1ccc(C(F)(F)F)cc1CN(Cc1cc(C(F)(F)F)cc(C(F)(F)F)c1)c1nnn(C)n1)N1CCC(C(=O)O)CC1
inactive: [1] -8.05% | [2] | [3] -11.9% | [4] 4.8% | [5]

O=C(NCCCN1CCC2(CC1)OCc1ccccc12)[C@H]1CCCN1Cc1ccccc1
inactive: [1] | [2] | [3] -7.1% | [4] 4.93% | [5]

O=C(O)c1ccc(S(=O)(=O)N(Cc2ccc(OC(F)(F)F)cc2)c2ncc(C(F)(F)F)cc2Cl)cc1
inactive: [1] -3.34% | [2] | [3] 0.52% | [4] -0.0805% | [5]

COc1ccc(CCN(C)CCCOc2nsc(-c3ccccc3)n2)cc1OC
inactive: [1] | [2] | [3] -3.88% | [4] | [5]

CC(=O)O[C@@H]1CC[C@@]2(C)[C@H](CC[C@@H]3[C@@H]2C[C@H](OC(C)=O)[C@]2(C)[C@@H](C(C)=O)CC[C@@H]32)C1
inactive: [1] -9.5% | [2] | [3] -28.9% | [4] -22.7% | [5]

Fc1ccc2c(CCNCc3cccc(OCC(F)(F)C(F)F)c3)c[nH]c2c1
inactive: [1] 4.88% | [2] | [3] 7.73% | [4] | [5]

CC(C)CCCCC(=O)N[C@@H](CO)C(=O)N[C@@H](CC(C)C)C(=O)[C@@]1(CO)CO1
inactive: [1] -2.59% | [2] | [3] -12% | [4] -2.24% | [5]

CN(C)CCOc1cc(NS(=O)(=O)c2c(Cl)cc(C(F)(F)F)cc2Cl)ccc1Cl
inactive: [1] 2.92% | [2] | [3] -11% | [4] | [5]

CCCNCCc1ccc(NS(=O)(=O)c2ccc(OC(F)(F)F)cc2)cc1
inactive: [1] -2.99% | [2] | [3] -2.39% | [4] | [5]

CC1(C)CC[C@]2(C(=O)O)[C@H](O)C[C@]3(C)C(=CCC4[C@@]5(C)CC[C@H](O[C@@H]6O[C@H](CO[C@@H]7OC[C@H](O)[C@H](O)[C@H]7O[C@@H]7OC[C@H](O)[C@H](O)[C@H]7O)[C@@H](O)[C@H](O)[C@H]6O)C(C)(C)C5CC[C@]43C)[C@@H]2C1 (stereo not given in full)
inactive: [1] | [2] | [3] | [4] -3.93% | [5] inactive [at 9.27 µM]

C=C(C)C1CCC2(C(=O)O)CCC3(C)C(CCC4C5(C)C(C=O)C(O)C(C)(C)C5CCC43C)C12 (stereo not given)
inactive: [1] -7.47% | [2] | [3] | [4] 0.383% | [5] inactive [at 17.4 µM]
